# Data published in article PMC12864922, “TDP-43 directly inhibits mRNA accumulation in neurites through modulation of mRNA stability”.
# Over roughly 9,900 sequences, “r (bound/input frequency ratio)” has its median near 0.7; the highest 2% begin near 6.5. Shown is part of a subset that was picked to be rich in the highest values.
# B1: ENSMUSG00000043670.145|Diras1 (ssRNA)
# RNA: GGGAGUUCUACAGUCCGACGAUCGCUUCGAUAUCCGCAUGCUAUCAGGGGAGGCACACUGGAACCCUGAACUUGGAGUGUGGAGUGGCUGCCUGGACACUGCCCACCUGGACACCAGCCUUCUGCUGAGAUAGAGACCUUGGCACAGUGGCACCUCGACAGCCACCCCGACUGGGGGUUUGGGGUGCUGAGGGUGGGGUGCCCAGCUGAGAGUCUAUCAGCAAAGUCCCUGUGUGCGGUGAUAGGACUAGUGGCUGCUGCCCUAGGGCUCUGACAGAAUCUGAGCCUCUUUGCUGGUCAUGUGCUCUUGCGGUCGCACUAGUGUGGAAUUCUCGGGUGUCAAGG
# B2: ENSMUSG00000022095.153|Fam160b2|110:114 (ssRNA)
# RNA: GGGAGUUCUACAGUCCGACGAUCGCUUCGAUAUCCGCAUGCUAGACUAUAGGAACUCAAGGUACAGAUGGGACAGGGCACCCCAACUCCAAACCCCAGAAGCCUAGUGAGGCUAGGCCGAGACACAAGCAGAUAGCUCUGGCAUUGUUCUUCCAUACUCCUCCAUGGCUGGGGCUGCUACCUCACCCGGCCUGAAUCUGUCUCAACCUGCAAGAGCACUCGGGCGGCGCCAGGCAUUACCUCACAACAGGCCUGCAGUUGUUGGCUUCCCUCCUGGGCAAGGAGGAGCAGGCCAGAGCCCCUUCUCUUGCGGUCGCACUAGUGUGGAAUUCUCGGGUGUCAAGG
# B3: ENSMUSG00000042529.77|Kcnj12|96:100 (ssRNA)
# RNA: GGGAGUUCUACAGUCCGACGAUCGCUUCGAUAUCCGCAUGCUAACAAACAAAAACAAACAAACAAACAAUCAAAAAAAAAACCCACCCCACAAAACACAAGAAAACAUUAACAGGUGGUUCAAUUUUUAAAAUUCCUGCACACGGGACAGUUGGAAUUCUACUCAGCGCUGCCAGGCAAGCAGCUGGACGGAGAACCCUGAGGGUUCUCAGAGGUCUGUUUUCUCCCUCACGUGGGCCAGGGCCUUAAGCGAGUUGUCAUGCUUAAGGAUGAAUCAGGCUGCUUGUGACCAUGUUAACGAUUCCUCUUGCGGUCGCACUAGUGUGGAAUUCUCGGGUGUCAAGG
# B4: ENSMUSG00000090935.460|Synj2bp (ssRNA)
# RNA: GGGAGUUCUACAGUCCGACGAUCGCUUCGAUAUCCGCAUGCUACACAACCAGUAAGAAAAAUAUUGCCAUCCAAAACAGAGCACAGUGCAGCAACAUAGAAGAUAAGCAGAUAACCAGCAAGUAUUGUAAGGAGUUCAGAAAAGGAAAGCCAUCGUGUAGUGGCAUCAGGGGAGAAUGGAAAGGAAAGUCUAGAACAGUCCAGUGAUACUUUACCUCUGGGAAAACUCUUGAUACAGGGAGACAUUUGCUUUAAACAAUCUUCACAUAACUAAGCCAUUCAGUACUUUUUGAAACUGACUUAGCUCUUGCGGUCGCACUAGUGUGGAAUUCUCGGGUGUCAAGG
# B5: ENSMUSG00000061578.947|Ksr2 (ssRNA)
# RNA: GGGAGUUCUACAGUCCGACGAUCGCUUCGAUAUCCGCAUGCUAAAGACUGCAUGUUAACGCUCCUGCCACUGUUGCCCCUUCCUUUACCCUUGGCAGACAUUGCUAAUCAAUCUCAGCACAGUUUCCAACCACAGUCAUAGAACAUUUGCCACAAAGGCCCUGGAUGUGACUAUAUGUGCUGAGAAGGGAAGGUAGUUUUCCCCCAGAAAGUCCCUUCUAAUAAACAUUGAUGACUUUAGAAUCCAUGACUCAGAAUUUUCCAGAGACCCAAUCCCUCGGGGUCCACUUAGUGAUGGGACCAUCUCUUGCGGUCGCACUAGUGUGGAAUUCUCGGGUGUCAAGG
# B6: ENSMUSG00000090935.28|Synj2bp|72:76;256:260 (ssRNA)
# RNA: GGGAGUUCUACAGUCCGACGAUCGCUUCGAUAUCCGCAUGCUAGUAAAUGGCCAAGAUCUGAAGAACCUGCUGCACCAAGAUGCUGUAGACCUCUUCCGUAAUGCGGGAUGUGCACACACCCUGAGAGUACAGCACAGGUUACCAGUGCAGAAUGGACCUAUAGUACAUCGAGGUGAAGGAGAGCCAAGUGGAGUUCCUGUAGCUAUGGUGCUGCUACCAGUGUUUGCCCUCACCAUGGUAGCAGUUUGGGCCUUCGUGAGAUACCGAAAGCAGCUUUGAAAUGCUUGCUGUCUUCCACACACCUCUUGCGGUCGCACUAGUGUGGAAUUCUCGGGUGUCAAGG
# B7: ENSMUSG00000042529.254|Kcnj12 (ssRNA)
# RNA: GGGAGUUCUACAGUCCGACGAUCGCUUCGAUAUCCGCAUGCUAUUCCCCUAGGACCCGCUGCAGAGGCAUGGGCUCCUCUGUGGUCCUGGCCAGACCUCUGCCCCCAAAUCUCACUGACUGUUCUAGCCUUGGCCUUGGGGCCUAAGGGUGCAUUCAGCCUGGGUGUGCUUACCUGCCACUCACCUCUCUAUCUAGUUGUCGAGUCUAGGGAAGGGCAGAGGGUGGGUCCUGGCCACUGGGUGCCACUGUGGGAGCCGGGGCACCUGUCAUUCUUUCUGAGUAGGUGGGCCUGUAUCCAGAGCCUCUUGCGGUCGCACUAGUGUGGAAUUCUCGGGUGUCAAGG
# B8: ENSMUSG00000061578.312|Ksr2 (ssRNA)
# RNA: GGGAGUUCUACAGUCCGACGAUCGCUUCGAUAUCCGCAUGCUACCAGGGAGGGCUGAAGCUCUGGGACCCUGAAGUGUCCCCCGGGAACUGGGACUCACUCAUCUUCUCCUGUUUGUAGCUCAAUGACCCAGUGGGUCACAGUUCUAGGCGCUCCAAGGAAGCCAGGGGAGGGGGACUCCUCAGGAAGGAGUGACCAGUCACCUGCCUCCCAGGGUUCUGCCUUGCCCUUAAGCUAGGGUCCUUCAAGCAUCCACAGACUUAGAGUGUGGUGGUAACAUGCUUGUAAUCCUGGCACUCUGGAGCUCUUGCGGUCGCACUAGUGUGGAAUUCUCGGGUGUCAAGG
# B9: ENSMUSG00000029636.114|Wasf3 (ssRNA)
# RNA: GGGAGUUCUACAGUCCGACGAUCGCUUCGAUAUCCGCAUGCUAGCGGCCAUUUUUAUGAGGGGAGCCCUGUGGGUACUCAUGUGGAAAGUGCCCACUGACUUUGGCAGAUGGAGUUCACUUUCAUGGCUAGCCCUGAUAGCGUUGGGCACCAGUUAGCCAGGCCAUGUUCAAGCUGCCUAGAGUCUGCAGAGCUUGCAUGGCAGAGCGGCCGCAUCUGGUUCCCUCCUACUCCACCCAGUGGAAAAGAGACCUCCACGUUUUAUUUUCUGGGAUCCCUGCUCCUCUGUUCACCAGGGAGUGAGCUCUUGCGGUCGCACUAGUGUGGAAUUCUCGGGUGUCAAGG
# Biological target: TDP-43 (Homo sapiens, UniProt Q13148 1-414)
# Sequence (Q13148 whole entry): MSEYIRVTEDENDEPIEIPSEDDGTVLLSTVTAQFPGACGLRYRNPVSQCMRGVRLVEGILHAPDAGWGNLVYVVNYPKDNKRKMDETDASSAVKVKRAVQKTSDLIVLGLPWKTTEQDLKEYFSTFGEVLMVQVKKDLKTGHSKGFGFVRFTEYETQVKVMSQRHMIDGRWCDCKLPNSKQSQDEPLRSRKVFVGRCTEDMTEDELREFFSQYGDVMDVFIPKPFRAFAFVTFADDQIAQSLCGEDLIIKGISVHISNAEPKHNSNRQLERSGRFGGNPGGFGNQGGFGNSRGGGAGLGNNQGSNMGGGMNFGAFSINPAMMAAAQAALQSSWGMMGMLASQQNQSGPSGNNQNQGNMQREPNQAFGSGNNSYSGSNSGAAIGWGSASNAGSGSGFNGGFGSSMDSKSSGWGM
# Assay: RNA Bind-n-Seq with designed 260-mer pool; 25 mM Tris-HCl, 150 mM KCl, 3 mM MgCl2, BSA (printed 500 mg/mL), 20 units/mL SUPERase IN; pH not stated; 500 nM RNA pool, 1 h, 4 C; TDP-43 5, 50, 500 nM; high values mean tight binding
# Details: protein: recombinant; tags: SBP (GST cleaved off with PreScission; pGEX-GST-SBP)
# Outline: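 In 25 mM Tris-HCl, 150 mM KCl, 3 mM MgCl2, BSA and SUPERase IN, 500 nM of an in vitro-transcribed 260-nt 3′ UTR oligo pool was incubated for 1 h at 4 °C with SBP-tagged TDP-43 (5, 50 or 500 nM) captured on streptavidin beads. RNA remaining after washes was biotin-eluted, reverse transcribed, PCR-amplified and sequenced. Binding, R, is the bound-sample abundance of each oligo, normalized to mapped reads, divided by its abundance in input. Each duplicate used a separate, independent protein batch.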
row,Binder,binding signal
1,B1,0.713 R (bound/input frequency ratio)
2,B2,1.53 R (bound/input frequency ratio)
3,B3,1.63 R (bound/input frequency ratio)
4,B4,0.396 R (bound/input frequency ratio)
5,B5,0.693 R (bound/input frequency ratio)
6,B6,1.49 R (bound/input frequency ratio)
7,B7,0.966 R (bound/input frequency ratio)
8,B8,0.535 R (bound/input frequency ratio)
9,B9,0.753 R (bound/input frequency ratio)
